High-throughput results: PubChem BioAssay, several laboratories
Shown are actives, neighbours in structure and some others; about 2.1% of the full set was active somewhere.
CHT allo act = allosterically activates the human high affinity choline transporter; CHT-expressing cells, membrane potential dye, choline EC20; active compounds read high; LV-AA mutant CHT in HEK293 cells; hit rate 0.49% among 310,000; Q9GZV3; AID 488977; B-score at 10 µM;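 active means initial fluorescence not abnormally high and integrated response B-score, plate-corrected, over 3 SD above library mean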
Target sequence (Q9GZV3 whole entry, looked up): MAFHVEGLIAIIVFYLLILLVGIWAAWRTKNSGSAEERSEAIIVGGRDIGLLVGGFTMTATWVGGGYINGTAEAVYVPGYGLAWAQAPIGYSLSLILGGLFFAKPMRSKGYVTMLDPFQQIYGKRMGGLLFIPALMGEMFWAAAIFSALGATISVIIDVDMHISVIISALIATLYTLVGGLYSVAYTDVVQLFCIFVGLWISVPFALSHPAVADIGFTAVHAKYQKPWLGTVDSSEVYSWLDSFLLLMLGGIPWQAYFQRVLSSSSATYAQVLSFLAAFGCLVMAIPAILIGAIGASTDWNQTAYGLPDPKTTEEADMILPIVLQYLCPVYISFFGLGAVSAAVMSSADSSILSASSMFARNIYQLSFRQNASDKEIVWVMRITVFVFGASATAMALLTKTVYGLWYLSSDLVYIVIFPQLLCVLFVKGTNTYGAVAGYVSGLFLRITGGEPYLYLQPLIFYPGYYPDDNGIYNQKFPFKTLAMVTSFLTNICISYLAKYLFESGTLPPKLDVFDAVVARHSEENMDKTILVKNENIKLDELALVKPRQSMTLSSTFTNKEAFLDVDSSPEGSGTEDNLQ
EP2 antag = blocks the human prostaglandin E2 receptor EP2; hit rate 0.52% among 260,000; C6 glioma cells expressing human EP2, cAMP TR-FRET; cells stimulated with saturating PGE2; P43116; AID 1422; inhibition, % at 25 µM;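 active means percent inhibition above 40 after rounding to a whole number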;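 further: rat C6 glioma host cells with rolipram phosphodiesterase inhibitor present; the protocol text gives 20 µM as final concentration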
EP2 modulator = EP2 receptor (human) modulation; EP2-expressing cells, cAMP HTRF FRET, PGE2 co-stimulation; induction, % at 25 µM; hit rate 0.83% among 260,000;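 active means compounds whose cAMP rise, as percent of the full-agonist control response, exceeds 60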;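 further: rat C6 glioma line stably carrying human EP2 under a CMV promoter; the protocol text gives 20 µM as final concentration; 100% = response of wells given 1 µM PGE2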
CHT block = inhibits the human high affinity choline transporter; CHT-expressing cells, membrane potential dye, choline response; active compounds read low; AID 488975; Q9GZV3; hit rate 0.86% among 310,000; B-score at 10 µM;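 active means B-score over 3 SD under the library average, and starting fluorescence ratio not unusually high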;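 further: choline stimulus applied at its EC90 after an EC20 pre-addition; B-score computed on integrated fluorescence ratio after choline addition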
CHT activ conf = confirmation of human choline transporter (CHT) activators | activation, % at 10 µM | hit rate 91% among 2,500 | shares compounds with CHT allo act | CHT-expressing cells, membrane potential dye fluorescence (FDSS); % of choline EC20–EC90 response window; HEK293 expressing CHT LV-AA mutant; choline added at its EC20;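 active means primary screen active, with duplicate mean activation above negative control mean plus 3 SD, cut at about 11% in these data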
HEK293 MP dye = counter-screen for CHT activators: effect in parental HEK293 cells. hit rate 62% among 2,500. membrane potential dye fluorescence (FDSS); measured after EC20 choline addition. shares compounds with CHT allo act. ratio readout change at 10 µM, hits read low;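 active means duplicate-averaged ratio beyond 3 SD from buffer wells, up or down, though filed actives are nearly all decreases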
Starred values were filed as active, the others as inactive; i = inactive; / = not tested or not shown.

SMILES | CHT allo act | EP2 antag | EP2 modulator | CHT block | CHT activ conf | HEK293 MP dye
CCN(CC)CCCNC(=O)CCC(=O)Nc1ccc2nc(N3CCCCC3)cc(C)c2c1 | i | 10.5 | -11.7 | i | / | /
CCCCN(CC)CCNC(=S)Nc1ccc2nc(N3CCN(C)CC3)cc(C)c2c1 | i | / | / | i | 34.8* | i
CCc1ccc(CN(C)C(=O)CCc2nc3ccccc3n(-c3ccc(OC)cc3)c2=O)cc1 | i | 3.4 | 18.5 | i | 25.7* | i
O=C(c1cc(F)ccc1F)C1CCCN(Cc2cccn2-c2ccccn2)C1 (stereo unspecified) | 12.7* | 11.1 | 5.7 | i | 42.5* | i
O=C1Nc2ccc(S(=O)(=O)NCc3ccccn3)c3cccc1c23 | / | / | 20.3 | / | / | /
CCC1=[N+](C)c2cccc3cccc(c23)N1C | 9.61* | 8.3 | 11.1 | i | 71.3* | -86.3*
COc1ccc(C2=NCCn3cccc32)c(OC)c1 | i | 8.0 | -17.8 | i | 43.0* | -49.1*
CC[n+]1c(/C=C/N(C)c2ccccc2)oc2ccccc21 | i | 8.4 | -10.8 | i | 51.5* | -30.1*
Cc1cc(C)nc(NC(=O)C(c2ccccc2)c2ccccc2)n1 | i | 3.7 | 20.5 | i | / | /
COc1cc(OC)cc(C(=O)N2CCC(C(=O)Nc3cccc(F)c3)CC2)c1 | / | 5.9 | -24.1 | / | / | /
COC(=O)c1cc2c(=O)n3ccccc3nc2n(Cc2cccnc2)c1=N | 6.8* | 5.5 | / | i | 40.2* | -55*
Cc1cc2c(C)ccc(C)c2nc1SCC(=O)Nc1c(C)cccc1C | / | 7.1 | -1.0 | / | / | /
CCCCNC(=O)N1CCN(c2ccnc3cc(Cl)ccc23)CC1 | i | / | / | i | 57.9* | -61.5*
CC(C)CSc1oc(-c2ccco2)nc1S(=O)(=O)c1ccccc1 | i | 4.2 | 12.5 | i | / | /
CCOc1ccc(C(=O)Nc2sc3c(c2C#N)CCCC3)cc1Cl | / | 15.7 | -5.8 | / | / | /
Cc1ccc(C(=O)CSc2cc(C)nc(SCC(=O)c3ccccc3)n2)cc1 | i | 10.7 | 15.7 | i | / | /
CCCN(CCC)C1=CC(=[N+]2CCCC2)CC(C)(C)C1 | 12* | 3.4 | -2.3 | i | 35.1* | i
Cc1cccc(C(CC(=O)NCc2ccco2)c2ccccc2)c1O (stereo unspecified) | i | 6.5 | 33.8 | i | / | /
Cc1sc(NC(=O)c2ccccc2)c(CN(C)C)c1C | / | 10.3 | -2.5 | / | / | /
Brc1c(-c2ccc3c(c2)OCO3)nc2ncccn12 | 6.26* | 6.6 | -0.6 | i | 44.6* | -45.9*
Cc1ccnc(SCc2cn3c(C)cccc3n2)n1 | 7.05* | 3.3 | -19.5 | i | 27.2* | -46.1*
Cc1cc(C)c2c(=O)n(CC(=O)NCCCN3CCN(c4ccccc4F)CC3)sc2n1 | i | / | -62.8 | i | / | /
O=C(COc1ccc([N+](=O)[O-])cc1)Nc1ccncc1 | i | 2.2 | -12.7 | i | 44.5* | -48.2*
COc1ccc(Cn2c(-c3ccc(Br)cc3)c[n+]3ccccc23)cc1 | 9.61* | 8.9 | 2.0 | i | 70.5* | -60*
Brc1cnc(N2CCCC2)nc1N1CCOCC1 | i | 5.5 | -17.9 | i | 16.2* | -20.4*
SMILES | CHT allo act | EP2 antag | EP2 modulator | CHT block | CHT activ conf | HEK293 MP dye
CC(C)COP(=O)(OCC(C)C)C(Nc1ccccc1)c1ccc(F)cc1 (stereo unspecified) | i | 1.7 | 44.2 | i | 15.0* | i
O=C(Nc1ccc2nccnc2c1)c1cnccn1 | 7.5* | 15.5 | 10.4 | i | 52.9* | -58.3*
O=C(Cn1c(-c2ccccc2)c[n+]2ccsc12)c1ccc([N+](=O)[O-])cc1 | 8.56* | 3.7 | 11.7 | i | 65.9* | -61.3*
Clc1ccc(-c2c[n+]3c(n2-c2ccccc2)SCC3)cc1 | i | 4.0 | -21.8 | i | 43.5* | -27.8*
COc1ccc(-c2nc3cnccn3c2Nc2ccc(C)cc2)cc1 | i | 10.4 | -1.6 | i | 35.6* | -28.3*
Cc1ccc(S(=O)(=O)c2nc(-c3ccco3)oc2SC(C)C)cc1 | i | / | / | i | 14.6* | i
Cc1nc2c(c(=O)[nH]1)CCN(C(=O)c1cc(C(C)(C)C)[nH]n1)C2 | / | 13.1 | -23.1 | / | / | /
Cc1cc(C)c2c(c1)cc(C)c1nnc(SCC(=O)NC(C)(C)C)n12 | / | 8.8 | 0.5 | / | / | /
CCCCN(CC)CCNC(=O)CCC(=O)Nc1ccc2nc(N3CCN(C)CC3)cc(C)c2c1 | i | 4.7 | -5.4 | i | 41.6* | i
CCCC(c1nnnn1C1CCCC1)N(Cc1cc2cc(OCC)ccc2[nH]c1=O)C1CCCC1 (stereo unspecified) | / | 9.7 | 30.5 | / | / | /
O=C(CN1CCc2nc(N3CCCC3)[nH]c(=O)c2C1)Nc1ccc2c(c1)OCCO2 | / | 8.8 | -19.2 | / | / | /
c1ncn(C23CC4CC(CC(C4)C2)C3)n1 | i | 2.8 | 20.7 | i | / | /
CCN1c2ccccc2-c2nc3ccccc3n2C1c1cccs1 (stereo unspecified) | 7.4* | 6.5 | 34.8 | i | 44.7* | i
Clc1ccc(N/N=C/c2ccncc2)cc1Cl | i | 8.8 | -5.4 | i | / | /
O=C(O)COc1ccc(/C=C/c2nc3ccc([N+](=O)[O-])cc3s2)cc1 | 6.67* | 8.2 | -2.8 | i | 46.4* | -51.9*
COc1ccccc1NC(=O)CSc1nnc(-c2cccnc2)n1Cc1ccccc1 | / | 10.2 | -12.4 | / | / | /
CCOC(=O)c1cn(CC)c2cc(Cl)c([N+](=O)[O-])cc2c1=O | 7.49* | 6.9 | 15.7 | i | 46.2* | -48.6*
O=C(c1ccco1)N1CCN(c2ncccn2)CC1 | i | 9.5 | 11.8 | i | / | /
COc1ccc(NC(=O)CC2Nc3cccc4cccc(c34)NC2=O)cc1 (stereo unspecified) | i | 10.0 | -62.7 | i | / | /
CCOc1ccc(NC(=O)CSc2nnc3c(n2)[nH]c2ccc(OC)cc23)cc1 | / | 3.8 | -40.8 | / | / | /
CC(CCc1ccccc1)NC(=O)/C=C/c1ccc(Cl)cc1 (stereo unspecified) | i | 10.9 | -96.2 | i | 5.8 | i
O=C(Nc1ccc(S(=O)(=O)Nc2nccs2)cc1)c1nn(-c2ccc(F)cc2)ccc1=O | 6.33* | / | / | i | 36.5* | -35.9*
COc1ccc(CCNC(=O)[C@H]2C[C@@H](c3ccco3)NS(=O)(=O)N2C)cc1OC | / | / | -54.2 | / | / | /
COCCn1nnnc1C(c1cc2cc(C)ccc2[nH]c1=O)N(Cc1ccccc1)Cc1ccco1 (stereo unspecified) | / | 8.5 | 42.9 | / | / | /
NC1=Nc2cccc3cccc1c23 | i | 10.5 | -77.3 | i | 44.9* | -65.1*
Cc1sc2nc(CN3CCCC3)nc(Cl)c2c1C | i | 8.3 | 17.2 | i | 52.1* | i
Cc1ccc(F)cc1NC(=O)CN1C(=O)NC2(CCCc3ccccc32)C1=O (stereo unspecified) | i | / | / | i | / | /
O=C(CSc1nn(-c2ccc(F)cc2)c(=S)s1)NC(=O)NCc1ccco1 | i | 5.3 | -87.3 | i | / | /
COc1cnc(-c2ccccn2)nc1NC(C)C | 7.81* | 6.0 | 10.1 | i | 26.8* | -58.5*
Cc1ccc2c(CSc3nnc4ccccn34)cc(=O)oc2c1C | i | 9.9 | 7.8 | i | / | /
